Measured values reported in the supplement of paper PMC8728848.
Many of the other results were omitted from the sample, so the strongest signals are more common in it than they were.

How the values were obtained:
Experiment in all cases: glycan array binding signal (z-score within array); higher = stronger binding
Conditions in all cases: glycan notation: IUPAC condensed, linker removed
[1] = target: Fuc(a1-2)Gal(b1-3)GalNAc(b1-3)Gal
Procedure, shortened: (§1)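 Glycan array binding is given as a within-array Z-score, which can be read as non-binding when negative. The arrays, 3228 of them, came from the Consortium for Functional Glycomics database and were retained only where the protein sequence was available. Z-scores were averaged across arrays of the same protein sequence at different concentrations or buffers and across linkers.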

[2] = target: Fuc(a1-2)Gal(b1-3)GlcNAc6S
Procedure, shortened: as §1

[3] = target: Fuc(a1-2)Gal3S(b1-4)GlcNAc
Procedure, shortened: as §1

[4] = target: Fuc(a1-2)[Gal(a1-3)]Gal(b1-3)GalNAc(b1-3)Gal(a1-4)Gal(b1-4)Glc
Procedure, shortened: as §1

[5] = target: Fuc(a1-2)[Gal(a1-3)]Gal(b1-3)GlcNAc(b1-6)GalNAc
Procedure, shortened: as §1

[6] = target: Fuc(a1-2)[Gal(a1-3)]Gal(b1-4)GlcNAc(b1-2)Man(a1-3)[Fuc(a1-2)[Gal(a1-3)]Gal(b1-4)GlcNAc(b1-2)Man(a1-6)]Man(b1-4)GlcNAc(b1-4)GlcNAc
Procedure, shortened: as §1

[7] = target: Fuc(a1-2)[Gal(a1-3)]Gal(b1-4)GlcNAc(b1-3)GalNAc
Procedure, shortened: as §1

[8] = target: Fuc(a1-2)[Gal(a1-3)]Gal(b1-4)GlcNAc(b1-3)[Fuc(a1-2)[Gal(a1-3)]Gal(b1-4)GlcNAc(b1-6)]GalNAc
Procedure, shortened: as §1

[9] = target: Fuc(a1-2)[Gal(a1-3)]Gal(b1-4)GlcNAc(b1-6)GalNAc
Procedure, shortened: as §1

[10] = target: Fuc(a1-2)[Gal(a1-3)]Gal(b1-4)[Fuc(a1-3)]Glc
Procedure, shortened: as §1

[11] = target: Fuc(a1-3)[Gal(b1-4)]GlcNAc
Procedure, shortened: as §1

[12] = target: Fuc(a1-3)[Gal(b1-4)]GlcNAc(b1-2)Man
Procedure, shortened: as §1

[13] = target: Fuc(a1-3)[Gal(b1-4)]GlcNAc(b1-6)[Gal(b1-3)GlcNAc(b1-3)]Gal(b1-4)Glc
Procedure, shortened: as §1

Fuc(a1-4)GlcNAc = target: Fuc(a1-4)GlcNAc
Procedure, shortened: as §1

[14] = target: Gal(b1-3)GalNAc(b1-3)Gal(a1-4)Gal(b1-4)Glc
Procedure, shortened: as §1

[15] = target: Gal(b1-3)GlcNAc(b1-3)GalNAc
Procedure, shortened: as §1

[16] = target: Gal(b1-3)[GlcNAc(b1-6)]GalNAc
Procedure, shortened: as §1

[17] = target: Gal(b1-3)[Neu5Ac(b2-6)]GalNAc
Procedure, shortened: as §1

[18] = target: Gal(b1-4)GlcNAc(b1-3)Gal(b1-4)GlcNAc(b1-2)[Gal(b1-4)GlcNAc(b1-3)Gal(b1-4)GlcNAc(b1-6)]Man(a1-6)[Gal(b1-4)GlcNAc(b1-3)Gal(b1-4)GlcNAc(b1-2)Man(a1-3)]Man(b1-4)GlcNAc(b1-4)GlcNAc
Procedure, shortened: as §1

[19] = target: Gal(b1-4)GlcNAc(b1-3)GalNAc
Procedure, shortened: as §1

[20] = target: Gal(b1-4)GlcNAc(b1-3)[Gal(b1-4)GlcNAc(b1-6)]Gal(b1-4)GlcNAc
Procedure, shortened: as §1

[21] = target: Gal(b1-4)GlcNAc(b1-3)[GlcNAc(b1-6)]Gal(b1-4)GlcNAc
Procedure, shortened: as §1

[22] = target: Gal(b1-4)GlcNAc(b1-6)[Gal(b1-4)GlcNAc(b1-3)]GalNAc
Procedure, shortened: as §1

Gal(b1-6)Gal = target: Gal(b1-6)Gal
Procedure, shortened: as §1

[23] = target: Gal3S(b1-4)[Fuc(a1-3)]GlcNAc6S
Procedure, shortened: as §1

Gal3S4S(b1-4)GlcNAc = target: Gal3S4S(b1-4)GlcNAc
Procedure, shortened: as §1

Gal3S6S(b1-4)GlcNAc6S = target: Gal3S6S(b1-4)GlcNAc6S
Procedure, shortened: as §1

Gal6S(b1-4)Glc6S = target: Gal6S(b1-4)Glc6S
Procedure, shortened: as §1

GlcA(b1-3)GlcNAc = target: GlcA(b1-3)GlcNAc
Procedure, shortened: as §1

[24] = target: GlcNAc(a1-3)Gal(b1-4)GlcNAc
Procedure, shortened: as §1

[25] = target: GlcNAc(a1-4)Gal(b1-4)GalNAc
Procedure, shortened: as §1

[26] = target: GlcNAc(b1-2)[GlcNAc(b1-4)]Man(a1-3)[GlcNAc(b1-4)][GlcNAc(b1-2)[GlcNAc(b1-6)]Man(a1-6)]Man(b1-4)GlcNAc(b1-4)[Fuc(a1-6)]GlcNAc
Procedure, shortened: as §1

[27] = target: GlcNAc(b1-3)Gal(b1-4)GlcNAc
Procedure, shortened: as §1

[28] = target: GlcNAc(b1-3)Gal(b1-4)GlcNAc(b1-3)Gal(b1-4)GlcNAc(b1-3)Gal(b1-4)GlcNAc(b1-3)Gal(b1-4)GlcNAc(b1-2)[GlcNAc(b1-3)Gal(b1-4)GlcNAc(b1-3)Gal(b1-4)GlcNAc(b1-3)Gal(b1-4)GlcNAc(b1-3)Gal(b1-4)GlcNAc(b1-6)]Man(a1-6)[GlcNAc(b1-3)Gal(b1-4)GlcNAc(b1-3)Gal(b1-4)GlcNAc(b1-3)Gal(b1-4)GlcNAc(b1-3)Gal(b1-4)GlcNAc(b1-2)Man(a1-3)]Man(b1-4)GlcNAc(b1-4)[Fuc(a1-6)]GlcNAc
Procedure, shortened: as §1

GlcNAc(b1-3)Man = target: GlcNAc(b1-3)Man
Procedure, shortened: as §1

GlcNAc(b1-4)GlcNAc = target: GlcNAc(b1-4)GlcNAc
Procedure, shortened: as §1

GlcNAc(b1-6)GalNAc = target: GlcNAc(b1-6)GalNAc
Procedure, shortened: as §1

[29] = target: Man(a1-2)Man(a1-2)Man(a1-3)Man
Procedure, shortened: as §1

[30] = target: Neu5Ac(a2-3)Gal(b1-3)GalNAc(b1-4)[Neu5Ac(a2-3)]Gal(b1-4)Glc
Procedure, shortened: as §1

Neu5Ac(a2-3)Gal(b1-4)Glc = target: Neu5Ac(a2-3)Gal(b1-4)Glc
Procedure, shortened: as §1

[31] = target: Neu5Ac(a2-3)Gal(b1-4)GlcNAc(b1-3)Gal(b1-4)GlcNAc(b1-3)[Neu5Ac(a2-3)Gal(b1-4)GlcNAc(b1-3)Gal(b1-4)GlcNAc(b1-6)]GalNAc
Procedure, shortened: as §1

[32] = target: Neu5Ac(a2-3)[Neu5Ac(a2-6)]GalNAc
Procedure, shortened: as §1

Neu5Ac(a2-6)Gal = target: Neu5Ac(a2-6)Gal
Procedure, shortened: as §1

[33] = target: Neu5Ac(a2-6)Gal(b1-4)GlcNAc(b1-2)Man(a1-3)[Neu5Ac(a2-6)Gal(b1-4)GlcNAc(b1-2)Man(a1-6)]Man(b1-4)GlcNAc(b1-4)GlcNAc
Procedure, shortened: as §1

[34] = target: Neu5Ac(a2-6)Gal(b1-4)GlcNAc(b1-3)Gal(b1-4)GlcNAc(b1-3)[Neu5Ac(a2-6)Gal(b1-4)GlcNAc(b1-3)Gal(b1-4)GlcNAc(b1-6)]GalNAc
Procedure, shortened: as §1

[35] = target: Neu5Ac(a2-6)Gal(b1-4)GlcNAc(b1-6)[Gal(b1-3)GlcNAc(b1-3)]Gal(b1-4)Glc
Procedure, shortened: as §1

[36] = target: Neu5Ac(a2-6)Gal(b1-4)GlcNAc6S
Procedure, shortened: as §1

Neu5Ac(a2-8)Neu5Ac = target: Neu5Ac(a2-8)Neu5Ac
Procedure, shortened: as §1

[37] = target: Neu5Ac(a2-8)Neu5Ac(a2-3)Gal(b1-3)GalNAc(b1-4)[Neu5Ac(a2-3)]Gal(b1-4)Glc
Procedure, shortened: as §1

Neu5Gc(a2-3)Gal(b1-4)Glc = target: Neu5Gc(a2-3)Gal(b1-4)Glc
Procedure, shortened: as §1

[38] = target: Neu5Gc(a2-3)Gal(b1-4)GlcNAc
Procedure, shortened: as §1

[39] = target: Neu5Gc(a2-6)Gal(b1-4)GlcNAc
Procedure, shortened: as §1

B1: PNGase F (Flavobacterium meningosepticum) (protein)
chain: GIPAPADNTVNIKTFDKVKNAFGDGLSQSAEGTFTFPADVTAVKTIKMFIKNECPNKTCDEWDRYANVYVKNKTTGEWYEIGRFITPYWVGTEKLPRGLEIDVTDFKSLLSGNTELKIYTETWLAKGREYSVDFDIVYGTPDYKYSAVVPVVQYNKSSIDGVPYGKAHTLALKKNIQLPTNTEKAYLRTTISGWGHAKPYDAGSRGCAEWCFRTHTIAINNSNTFQHQLGALGCSANPINNQSPGNWTPDRAGWCPGMAVPTRIDVLNNSLIGSTFSYEYKFQNWTNNGTNGDAFYAISSFVIAKSNTPISAPVVTNLDPHHHHHH
glycan array binding signal (z-score) [1]: 1.61 | glycan array binding signal (z-score) [2]: -0.123 | glycan array binding signal (z-score) [3]: -0.157 | glycan array binding signal (z-score) [4]: 0.033 | glycan array binding signal (z-score) [5]: -0.032 | glycan array binding signal (z-score) [6]: -0.273 | glycan array binding signal (z-score) [7]: -0.226 | glycan array binding signal (z-score) [8]: 1.46 | glycan array binding signal (z-score) [9]: 0.476 | glycan array binding signal (z-score) [10]: -0.16 | glycan array binding signal (z-score) [11]: 0.02 | glycan array binding signal (z-score) [12]: 0.163 | glycan array binding signal (z-score) [13]: -0.308 | glycan array binding signal (z-score) (Fuc(a1-4)GlcNAc): 2.72 | glycan array binding signal (z-score) [14]: 0.036 | glycan array binding signal (z-score) [15]: -0.268 | glycan array binding signal (z-score) [16]: -0.166 | glycan array binding signal (z-score) [17]: -0.337 | glycan array binding signal (z-score) [18]: 1.63 | glycan array binding signal (z-score) [19]: -0.281 | glycan array binding signal (z-score) [20]: -0.219 | glycan array binding signal (z-score) [21]: 1.78 | glycan array binding signal (z-score) [22]: -0.289 | glycan array binding signal (z-score) (Gal(b1-6)Gal): 0.208 | glycan array binding signal (z-score) [23]: 0.165 | glycan array binding signal (z-score) (Gal3S4S(b1-4)GlcNAc): -0.092 | glycan array binding signal (z-score) (Gal3S6S(b1-4)GlcNAc6S): -0.035 | glycan array binding signal (z-score) (Gal6S(b1-4)Glc6S): -0.41 | glycan array binding signal (z-score) (GlcA(b1-3)GlcNAc): -0.118 | glycan array binding signal (z-score) [24]: -0.344 | glycan array binding signal (z-score) [25]: 1.26 | glycan array binding signal (z-score) [26]: -0.395 | glycan array binding signal (z-score) [27]: -0.264 | glycan array binding signal (z-score) [28]: -0.3 | glycan array binding signal (z-score) (GlcNAc(b1-3)Man): 3.03 | glycan array binding signal (z-score) (GlcNAc(b1-4)GlcNAc): 10.4 | glycan array binding signal (z-score) (GlcNAc(b1-6)GalNAc): -0.018 | glycan array binding signal (z-score) [29]: 1.49 | glycan array binding signal (z-score) [30]: -0.289 | glycan array binding signal (z-score) (Neu5Ac(a2-3)Gal(b1-4)Glc): 2.16 | glycan array binding signal (z-score) [31]: -0.043 | glycan array binding signal (z-score) [32]: 0.36 | glycan array binding signal (z-score) (Neu5Ac(a2-6)Gal): -0.129 | glycan array binding signal (z-score) [33]: -0.391 | glycan array binding signal (z-score) [34]: -0.278 | glycan array binding signal (z-score) [35]: -0.207 | glycan array binding signal (z-score) [36]: -0.286 | glycan array binding signal (z-score) (Neu5Ac(a2-8)Neu5Ac): -0.021 | glycan array binding signal (z-score) [37]: -0.328 | glycan array binding signal (z-score) (Neu5Gc(a2-3)Gal(b1-4)Glc): 0.187 | glycan array binding signal (z-score) [38]: 2.36 | glycan array binding signal (z-score) [39]: -0.046
